Results published in PubChem BioAssay AID1159580 (chemical genetic matrix, 2015).
Among all 5,500 compounds or so, about 2,000 (36%) were called active. Not shown: some 18% with an inconclusive outcome. Cut-off read from the data, not from the text of the source: active = normalized growth mostly below about 0.91 (no sharp cut-off); inconclusive = no clear call, values can overlap the other calls; inactive = mostly above about 0.92. This is one part of the list.

Assay: chemical genetic growth profiling, strain panel (AID 1159580);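 note: tested at 20 µM; growth read once vehicle control cultures reached saturation at 30 °C; 1 = growth at the plate median or of vehicle wells; lower values mean less growth of the strain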
Details: growth OD
[1] = S. cerevisiae deletion strains, locus YAL013W, strain DEP1, hits give low values
[2] = S. cerevisiae deletion strains, locus YDR150W, strain NUM1, hits give low values
[3] = S. cerevisiae deletion strains, locus YGR078C, strain PAC10, hits give low values
[4] = S. cerevisiae deletion strains, locus YJR075W, strain HOC1, hits give low values
[5] = S. cerevisiae deletion strains, locus YNL153C, strain GIM3, hits give low values
[6] = S. cerevisiae deletion strains, locus YPL055C, strain LGE1, hits give low values
[7] = S. cerevisiae deletion strains, locus YPL241C, strain CIN2, hits give low values
[8] = S. cerevisiae deletion strains, locus YAR019C, strain CDC15, hits give low values
[9] = S. cerevisiae deletion strains, locus YBL105C, strain PKC1, hits give low values
[10] = S. cerevisiae deletion strains, locus YBR135W, strain CKS1, hits give low values
[11] = S. cerevisiae deletion strains, locus YBR136W, strain MEC1, hits give low values
[12] = S. cerevisiae deletion strains, locus YBR160W, strain CDC28, hits give low values
[13] = S. cerevisiae deletion strains, locus YDL017W, strain CDC7, hits give low values
[14] = S. cerevisiae deletion strains, locus YDL028C, strain MPS1, hits give low values
[15] = S. cerevisiae deletion strains, locus YDL101C, strain DUN1, hits give low values
[16] = S. cerevisiae deletion strains, locus YDL108W, strain KIN28, hits give low values
[17] = S. cerevisiae deletion strains, locus YDL132W, strain cdc53, hits give low values
[18] = S. cerevisiae deletion strains, locus YDL214C, strain PRR2, hits give low values
[19] = S. cerevisiae deletion strains, locus YDR052C, strain DBF4, hits give low values
[20] = S. cerevisiae deletion strains, locus YDR054C, strain cdc34, hits give low values
[21] = S. cerevisiae deletion strains, locus YDR226W, strain ADK1, hits give low values
[22] = S. cerevisiae deletion strains, locus YDR477W, strain SNF1, hits give low values
[23] = S. cerevisiae deletion strains, locus YER123W, strain YCK3, hits give low values
[24] = S. cerevisiae deletion strains, locus YER133W, strain GLC7, hits give low values
[25] = S. cerevisiae deletion strains, locus YFL009W, strain cdc4, hits give low values
[26] = S. cerevisiae deletion strains, locus YFL029C, strain CAK1, hits give low values
[27] = S. cerevisiae deletion strains, locus YFR003C, strain YPI1, hits give low values
[28] = S. cerevisiae deletion strains, locus YFR019W, strain FAB1, hits give low values
[29] = S. cerevisiae deletion strains, locus YFR028C, strain CDC14, hits give low values
[30] = S. cerevisiae deletion strains, locus YGR040W, strain KSS1, hits give low values
[31] = S. cerevisiae deletion strains, locus YGR052W, strain FMP48, hits give low values
[32] = S. cerevisiae deletion strains, locus YGR092W, strain DBF2, hits give low values
[33] = S. cerevisiae deletion strains, locus YHR030C, strain SLT2, hits give low values
[34] = S. cerevisiae deletion strains, locus YHR079C, strain IRE1, hits give low values
[35] = S. cerevisiae deletion strains, locus YHR082C, strain KSP1, hits give low values
[36] = S. cerevisiae deletion strains, locus YHR205W, strain SCH9, hits give low values
[37] = S. cerevisiae deletion strains, locus YIL147C, strain SLN1, hits give low values
[38] = S. cerevisiae deletion strains, locus YJL095W, strain BCK1, hits give low values
[39] = S. cerevisiae deletion strains, locus YJL128C, strain PBS2, hits give low values
[40] = S. cerevisiae deletion strains, locus YJL157C, strain FAR1, hits give low values
[41] = S. cerevisiae deletion strains, locus YJR016C, strain ILV3, hits give low values
[42] = S. cerevisiae deletion strains, locus YJR066W, strain TOR1 (second series), hits give low values
[43] = S. cerevisiae deletion strains, locus YJR066W, strain TOR1, hits give low values
[44] = S. cerevisiae deletion strains, locus YKL048C, strain ELM1, hits give low values
[45] = S. cerevisiae deletion strains, locus YKL067W, strain YNK1, hits give low values
[46] = S. cerevisiae deletion strains, locus YKL101W, strain HSL1, hits give low values
[47] = S. cerevisiae deletion strains, locus YKL193C, strain SDS22, hits give low values
[48] = S. cerevisiae deletion strains, locus YKL203C, strain TOR2, hits give low values
[49] = S. cerevisiae deletion strains, locus YLR113W, strain HOG1, hits give low values
[50] = S. cerevisiae deletion strains, locus YLR133W, strain CKI1, hits give low values
[51] = S. cerevisiae deletion strains, locus YLR403W, strain SFP1, hits give low values
[52] = S. cerevisiae deletion strains, locus YML070W, strain DAK1, hits give low values
[53] = S. cerevisiae deletion strains, locus YMR001C, strain CDC5, hits give low values
[54] = S. cerevisiae deletion strains, locus YMR205C, strain PFK2 (second series), hits give low values
[55] = S. cerevisiae deletion strains, locus YMR277W, strain FCP1, hits give low values
[56] = S. cerevisiae deletion strains, locus YNL006W, strain LST8, hits give low values
[57] = S. cerevisiae deletion strains, locus YNL020C, strain ARK1, hits give low values
[58] = S. cerevisiae deletion strains, locus YNL161W, strain CBK1, hits give low values
[59] = S. cerevisiae deletion strains, locus YNL183C, strain NPR1, hits give low values
[60] = S. cerevisiae deletion strains, locus YNL207W, strain RIO2, hits give low values
[61] = S. cerevisiae deletion strains, locus YNL222W, strain SSU72, hits give low values
[62] = S. cerevisiae deletion strains, locus YNL307C, strain MCK1 (second series), hits give low values
[63] = S. cerevisiae deletion strains, locus YOL078W, strain AVO1, hits give low values
[64] = S. cerevisiae deletion strains, locus YOL136C, strain PFK27, hits give low values
[65] = S. cerevisiae deletion strains, locus YOR061W, strain CKA2, hits give low values
[66] = S. cerevisiae deletion strains, locus YOR119C, strain RIO1, hits give low values
[67] = S. cerevisiae deletion strains, locus YOR231W, strain MKK1, hits give low values
[68] = S. cerevisiae deletion strains, locus YOR329C, strain SCD5, hits give low values
[69] = S. cerevisiae deletion strains, locus YPL031C, strain PHO85, hits give low values
[70] = S. cerevisiae deletion strains, locus YPL153C, strain RAD53, hits give low values
[71] = S. cerevisiae deletion strains, locus YPL204W, strain HRR25, hits give low values
[72] = S. cerevisiae deletion strains, locus YPL209C, strain IPL1, hits give low values
[73] = S. cerevisiae deletion strains, locus YPL256C, strain CLN2, hits give low values
[74] = S. cerevisiae deletion strains, locus YPR025C, strain CCL1, hits give low values
[75] = S. cerevisiae deletion strains, locus YPR106W, strain ISR1, hits give low values
[76] = S. cerevisiae deletion strains, locus YPR111W, strain DBF20, hits give low values
[77] = S. cerevisiae deletion strains, strain NNK1, hits give low values
[78] = S. cerevisiae deletion strains, strain TSCII, hits give low values

Measured: normalized growth

CCCN(CCC)C1CCc2cccc(O)c2C1 (stereo unspecified)
inactive: [1] 1 | S. cerevisiae deletion strains, locus YAL040C, strain CLN3, hits give low values 0.984 | S. cerevisiae deletion strains, locus YCL061C, strain MRC1 (second series), hits give low values 1 | [2] 0.998 | S. cerevisiae deletion strains, locus YDR363W, strain ESC2, hits give low values 1.01 | S. cerevisiae deletion strains, locus YER002W, strain NOP16, hits give low values 1 | [3] 1.01 | [4] 0.995 | S. cerevisiae deletion strains, locus YNL128W, strain TEP1, hits give low values 1 | [5] 1.1 | S. cerevisiae deletion strains, locus YNL175C, strain NOP13, hits give low values 1.01 | S. cerevisiae deletion strains, locus YNL197C, strain WHI3, hits give low values 1.01 | S. cerevisiae deletion strains, locus YNL224C, strain SQS1, hits give low values 1.02 | S. cerevisiae deletion strains, locus YOR083W, strain WHI5 (second series), hits give low values 1.01 | [6] 1 | [7] 1

Cc1ccc(NNC(=O)c2c(C)noc2C)cc1Cl
inactive: [8] 0.977 | [9] 0.972 | [10] 0.982 | [11] 0.975 | [12] 0.982 | [13] 0.979 | [14] 0.986 | [15] 0.976 | [16] 0.981 | [17] 0.987 | [18] 0.939 | [19] 0.988 | [20] 0.993 | [21] 0.978 | [22] 0.946 | [23] 0.857 | [24] 0.947 | [25] 0.986 | [26] 0.984 | [27] 0.983 | [28] 0.903 | [29] 0.992 | [30] 0.925 | [31] 0.987 | [32] 0.833 | [33] 0.865 | [34] 0.964 | [35] 1.02 | [36] 0.926 | [37] 0.983 | [38] 0.929 | [39] 0.979 | [40] 0.923 | [41] 0.981 | [42] 0.909 | [43] 0.983 | [44] 0.916 | [45] 0.935 | [46] 0.943 | [47] 0.985 | [48] 1 | [49] 0.868 | [50] 0.943 | [51] 0.92 | [52] 0.906 | [53] 0.984 | [54] 0.955 | [55] 0.986 | [56] 0.99 | [57] 0.948 | [58] 0.98 | [59] 0.98 | [60] 0.992 | [61] 0.982 | [62] 0.881 | [63] 0.98 | [64] 0.922 | [65] 0.917 | [66] 0.976 | [67] 0.917 | [68] 0.986 | [69] 0.944 | [70] 0.922 | [71] 0.956 | [72] 0.973 | [73] 0.903 | [74] 0.981 | [75] 0.981 | [76] 0.961 | [77] 0.975 | [78] 0.98

Cc1onc(-c2c(F)cccc2Cl)c1C(=O)NNc1cc(Cl)cc(Cl)c1
inactive: [8] 0.987 | [9] 0.984 | [10] 0.987 | [11] 0.985 | [12] 0.976 | [13] 0.989 | [14] 0.986 | [15] 0.987 | [16] 0.976 | [17] 0.989 | [18] 0.902 | [19] 0.99 | [20] 0.982 | [21] 0.991 | [22] 0.931 | [23] 0.864 | [24] 0.937 | [25] 0.979 | [26] 0.977 | [27] 0.987 | [28] 0.908 | [29] 0.976 | [30] 0.894 | [31] 0.951 | [32] 0.937 | [33] 0.962 | [34] 0.939 | [35] 0.964 | [36] 0.89 | [37] 0.989 | [38] 0.942 | [39] 0.956 | [40] 0.916 | [41] 0.988 | [42] 0.883 | [43] 0.984 | [44] 0.878 | [45] 0.927 | [46] 0.894 | [47] 0.98 | [48] 0.992 | [50] 0.906 | [51] 0.901 | [52] 0.89 | [53] 0.98 | [54] 0.936 | [55] 0.983 | [56] 0.984 | [57] 0.914 | [58] 0.979 | [59] 0.935 | [60] 0.987 | [61] 0.988 | [62] 0.879 | [63] 0.978 | [64] 0.884 | [65] 0.908 | [66] 0.972 | [67] 0.889 | [68] 0.984 | [69] 0.936 | [70] 0.928 | [71] 0.918 | [72] 0.979 | [74] 0.98 | [75] 0.956 | [76] 0.955 | [77] 0.955 | [78] 0.986
active: [49] 0.798 | [73] 0.839

Cc1onc(-c2c(F)cccc2Cl)c1C(=O)Oc1ccccc1
inactive: [1] 0.964 | S. cerevisiae deletion strains, locus YBR229C, strain ROT2, hits give low values 0.962 | S. cerevisiae deletion strains, locus YCL061C, strain MRC1, hits give low values 0.963 | [15] 0.938 | S. cerevisiae deletion strains, locus YDL134C, strain PPH21, hits give low values 0.993 | [2] 0.943 | [3] 0.945 | [33] 0.727 | S. cerevisiae deletion strains, locus YHR087W, strain rtc3, hits give low values 0.948 | S. cerevisiae deletion strains, locus YJR043C, strain POL32, hits give low values 0.951 | [4] 0.939 | S. cerevisiae deletion strains, locus YLR039C, strain RIC1, hits give low values 0.857 | S. cerevisiae deletion strains, locus YLR058C, strain SHM2 (second series), hits give low values 0.973 | S. cerevisiae deletion strains, locus YLR085C, strain ARP6, hits give low values 0.838 | S. cerevisiae deletion strains, locus YLR262C, strain YPT6, hits give low values 0.839 | S. cerevisiae deletion strains, locus YML094W, strain GIM5, hits give low values 0.978 | S. cerevisiae deletion strains, locus YMR219W, strain ESC1, hits give low values 0.966 | S. cerevisiae deletion strains, locus YMR263W, strain SAP30, hits give low values 0.979 | S. cerevisiae deletion strains, locus YMR307W, strain GAS1, hits give low values 0.705 | [5] 0.984 | S. cerevisiae deletion strains, locus YNL298W, strain CLA4 (second series), hits give low values 0.98 | S. cerevisiae deletion strains, locus YNL322C, strain KRE1, hits give low values 0.973 | S. cerevisiae deletion strains, locus YNR030W, strain Alg12, hits give low values 0.989 | [6] 0.97 | [7] 0.994 | S. cerevisiae deletion strains, locus YPR135W, strain CTF4, hits give low values 0.948 | S. cerevisiae strains, strain wild type, hits give low values 0.935
active: S. cerevisiae deletion strains, locus YEL061C, strain CIN8, hits give low values 0.908
